In PubChem BioAssay (NCI):
Several values for one entry are separate records, joined by “and”; a condition that tells them apart may be missing. Equal entries are not always repeated. Compounds without any hit were thinned out: in the full panel of roughly 83,000, 20% have a hit.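 Activity criterion: percent growth below 10, measured after cells in 96-well plates were exposed to a single compound concentration for 48 hours.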 Activity calls are given as the source filed them.

System: MDA-MB-468 breast
Test: NCI-60 one-dose screen, 48 h (100 = growth as untreated, 0 = no growth, -100 = all killed)
Settings: 10 µM unless noted

| Compound | growth |
| --- | --- |
| N#C/C(=C\c1ccc(Br)cc1)n1nnc2cc(F)c(F)cc21 | -6.6% (active) |
| COc1ccc(NC(=O)CSc2nnc(-c3cc(-c4ccc(S(N)(=O)=O)cc4)nc4ccccc34)n2-c2ccccc2)cc1 | 86.4% (inactive) |
| Clc1ccc(N2N=C(c3cccc(Nc4ccncc4)c3)CC2c2ccc3c(c2)OCO3)cc1 (stereo not given) | 62.1% (inactive) |
| C=C1C(=O)O[C@H]2[C@H]1CC/C(COC(=O)NCCc1ccc(OC)c(OC)c1)=C\CC[C@@]1(C)O[C@@H]21 | 16.9% (inactive) |
| COC(=O)c1ccc2c(c1)Oc1ccc(Cl)cc1-c1cc(C)nn1-2 | 87% (inactive) |
| Cc1nn(-c2nc3ccccc3[nH]2)c2c1C(c1ccc3c(c1)OCO3)CC(=O)N2 (stereo not given) | 47.7% (inactive) |
| COc1cccc(C2C(C#N)=C(N)Oc3cc(N)ccc32)c1 (stereo not given) | -22.2% (active) |
| COc1cc(/C=C/c2cc(/C=C/c3ccc(O)c(OC)c3)n(C(=O)Nc3ccc(F)cc3)n2)ccc1O | -14.6% (active) |
| CC1=CC(=Nc2ccc(N(C)C)cc2)C=C(C)C1=O | 15% (inactive) |
| O=C(/C=C/c1ccccc1)c1ccc(O)c(CN2CCN(c3cc4c(cc3F)c(=O)c(C(=O)O)cn4C3CC3)CC2)c1 | 3.64% (active) |
| O=c1c2cc(F)ccc2sc2c(NCCCN3CCCC3)nc3ccccc3c12 | -13.7% (active) |
| COc1ccc(-c2nc3sc(-c4ccccc4)c(-c4ccccc4)n3c2/C=C/c2ccc(F)cc2)cc1 | 82.7% (inactive) |
| CN(C)Cc1cn(-c2ncc(-c3ccc(C(F)(F)F)cc3)c(NC3CCCCCC3)n2)nn1 | 82.9% (inactive) |
| COc1cc(Nc2nc(N[C@H]3CCCC[C@@H]3N)nc3cc[nH]c(=O)c23)cc(OC)c1 | -24.5% (active) |
| COc1ccc(-c2nc3ncccn3c2-c2nnc(-c3ccsc3C)o2)cc1 | 86.1% (inactive) |
| COC(=O)C1C(O)C(C)C(O)C(C)C=C(C)C2=C3C(=C(C)C(=O)c4c(O)c(c(C)c(OC(C)=O)c43)NC(=O)C(C)=C/C=C\C(C)C(O)C(C)C1O)OCO2 (stereo not given) | 106% (inactive) |
| c1ccc(-c2nn(-c3ccccc3)[n+](-c3ccccc3-c3ccccc3)n2)cc1 | -38.6% (active) |
| CCCCOc1ccc(Nc2cc(Cl)ccc2C(=O)O)cn1 | 99.6% (inactive) and 103% (inactive) |
| COc1ccc2[nH]cc(-c3nc(-c4cn(C)c5ccncc45)cs3)c2c1 | 102% (inactive) |
| O=C(/C=C(/C=C/c1coc2ccccc12)OB(F)F)/C=C/c1coc2ccccc12 | 112% (inactive) |
| c1ccc(-c2ccc(-c3nc4ccccc4[nH]3)cc2)cc1 | 87% (inactive) |
| c1cc2c(ccc3[nH]c(-c4ccc5[nH]ncc5c4)c4c(c32)CCCC4)n1 | 76.7% (inactive) |
| O=C(/C=C/c1ccc([N+](=O)[O-])o1)NNC(=O)c1cc2ccccc2cc1O | 6.09% (active) |
| COc1ccc(-c2nc3sccn3c2/C=C/C(=O)c2cc(OC)c(OC)c(OC)c2)cc1OC | -13.4% (active) |
| N=C(N)c1ccc(-c2ccc(-c3cccs3)s2)cc1 | -80.6% (active) |
